Assay outcomes: PubChem, National Center for Advancing Translational Sciences (NCATS)
Hits are enriched below; roughly 1.1% of the tested compounds scored in any of these assays.
LmPK inhibitor: inhibitors of Leishmania mexicana pyruvate kinase; Potency, µM (top dose mostly 57.5 µM), inactives show at the top dose activity change, negative = inhibition, most hits filed as inhibitors; purified LmPK, Kinase-Glo ATP luminescence, 1 h; actives 0.37% (n = 290,000); Q27686; also: % is scaled to controls: 0 for no effect and ±100 for the full control effect
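Purified LmPK (0.1 nM) with 0.5 mM PEP and 0.1 mM ADP in imidazole buffer pH 7.2 with MgCl2/KCl, 1 h at room temperature. ATP formed was read by luciferase luminescence and normalized to no-enzyme and uninhibited controls.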
Giardia FBPA inh-1: inhibitors of Giardia lamblia fructose-1,6-bisphosphate aldolase; A8B2U2; purified Giardia FBPA; Potency, µM (series often up to 59.6 µM), inactives show at the highest dose activity, negative = inhibition, most hits filed as inhibitors; actives 0.71% (n = 290,000); AID 2451; also: % is scaled to controls: 0 for no effect and ±100 for the full control effect; nearly all actives have a fitted effect of over 55% in size
Target sequence (A8B2U2 whole entry, looked up): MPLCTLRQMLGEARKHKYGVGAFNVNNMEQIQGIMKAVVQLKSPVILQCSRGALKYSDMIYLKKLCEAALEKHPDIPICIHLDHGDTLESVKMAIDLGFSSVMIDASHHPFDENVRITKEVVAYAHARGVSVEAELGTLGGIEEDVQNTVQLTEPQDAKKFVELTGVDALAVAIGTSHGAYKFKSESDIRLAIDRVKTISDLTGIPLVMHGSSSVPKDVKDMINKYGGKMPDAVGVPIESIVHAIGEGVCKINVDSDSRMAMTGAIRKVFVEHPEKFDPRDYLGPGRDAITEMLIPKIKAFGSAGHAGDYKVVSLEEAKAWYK
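Giardia FBPA (40 nM reagent) was preincubated 10 min at RT with compound (up to 57.5 uM final), then substrate plus GAPDH/TPI/NAD/arsenate coupling system with diaphorase/resazurin was added; resorufin fluorescence (525/598 nm) was read after 20 min.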
RE007 growth inh: less growth of the S. pombe RE007 Vpr strain | S. pombe RE007 Vpr strain, BacTiter-Glo ATP luminescence, 24 h | Potency, µM (titrated, usually from 92.2 µM), for the others: at the highest dose activity change, negative = less growth, hits mostly inhibitors | actives 0.21% (n = 360,000); active = well fitted falling curve with a large enough effect; inconclusive = small, poorly fitted or top-dose-only effect; inactive = no such curve, though single readings can be large or run the other way; also: % is scaled to controls: 0 for no effect and ±100 for the full control effect; nearly all actives have a fitted effect of over 50% in size
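Fission yeast RE007 carrying one integrated HIV-1 vpr copy, seeded at OD 0.01 in PMG+AL medium with 23 nL pinned compound. Grown 24 h at 30 degrees; viability read by BacTiter-Glo luminescence after 5 min.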
SARS PLpro yeast: inhibitors of SARS-CoV papain-like protease in yeast | S. cerevisiae expressing SARS-CoV PLpro, growth rescue | Potency, µM (top dose mostly 32.9 µM), for inactives: top-dose activity, positive = growth rescue, most hits filed as activators | actives 0.19% (n = 330,000); calls by dose curve; also: 0% is about no effect; nearly all actives have a fitted effect of over 55% in size
Tb PYK inh: T. brucei pyruvate kinase inhibition. AID 624173. TbPYK enzyme, Kinase-Glo Plus ATP luminescence, 45 min. actives 0.12% (n = 410,000). Q57TT1. Potency, µM (highest dose often 76.8 µM), for inactives: at the highest dose activity, negative = inhibition, most hits filed as inhibitors; also: % is scaled to controls: 0 for no effect and ±100 for the full control effect; nearly all actives have a fitted effect of over 50% in size
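Glycolytic pyruvate kinase of T. brucei was incubated with substrate, test compound and 130 uM ADP for 45 minutes at room temperature. Luminescent Kinase-Glo Plus signal was measured after 10 minutes.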
Giardia growth: blocks growth of Giardia lamblia trophozoites; shares compounds with Giardia FBPA inh-1; Giardia lamblia trophozoite growth inhibition; Potency, µM (top dose mostly 57.5 µM), for the others: top-dose activity change, negative = inhibition, most hits filed as inhibitors; actives 5% (n = 1,500);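 also: trophozoites exposed to compound for 48 h at 37 °C; % is scaled to controls: 0 for no effect and ±100 for the full control effect; nearly all actives have a fitted effect of over 70% in size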
Mammal cell tox: counter-screen for Giardia aldolase inhibitors: mammalian cell toxicity; shares compounds with Giardia FBPA inh-1; mammalian cell viability counter-screen, qHTS; Potency, µM (top dose mostly 57.5 µM), for the others: top-dose viability change, negative = toxicity, hits mostly inhibitors; actives 4% (n = 1,500);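 also: Chinese hamster ovary cells used as mammalian cytotoxicity surrogate; viability measured as cellular ATP by luminescence; compound exposure lasted 48 h before reading; % is scaled to controls: 0 for no effect and ±100 for the full control effect; nearly all actives have a fitted effect of over 60% in size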
Giardia FBPA inh-2: confirmation of Giardia fructose-bisphosphate aldolase inhibitors; Potency, µM (titrated, usually from 57.5 µM), for inactives: top-dose activity change, negative = inhibition, usual class: inhibitors; actives 5% (n = 1,500); purified Giardia aldolase enzyme activity, qHTS; AID 2787; shares compounds with Giardia FBPA inh-1; also: % is scaled to controls: 0 for no effect and ±100 for the full control effect; nearly all actives have a fitted effect of over 45% in size
Rabbit aldolase: blocks rabbit muscle aldolase in Giardia aldolase selectivity test; shares compounds with Giardia FBPA inh-1; Rabbit muscle FBPA enzyme inhibition, selectivity counter-screen; Potency, µM (doses to about 57.5 µM), without a hit: top-dose activity, negative = inhibition, most hits filed as inhibitors; actives 4% (n = 1,500); AID 2794; also: % is scaled to controls: 0 for no effect and ±100 for the full control effect; nearly all actives have a fitted effect of over 60% in size
Target sequence (P00883 whole entry, looked up): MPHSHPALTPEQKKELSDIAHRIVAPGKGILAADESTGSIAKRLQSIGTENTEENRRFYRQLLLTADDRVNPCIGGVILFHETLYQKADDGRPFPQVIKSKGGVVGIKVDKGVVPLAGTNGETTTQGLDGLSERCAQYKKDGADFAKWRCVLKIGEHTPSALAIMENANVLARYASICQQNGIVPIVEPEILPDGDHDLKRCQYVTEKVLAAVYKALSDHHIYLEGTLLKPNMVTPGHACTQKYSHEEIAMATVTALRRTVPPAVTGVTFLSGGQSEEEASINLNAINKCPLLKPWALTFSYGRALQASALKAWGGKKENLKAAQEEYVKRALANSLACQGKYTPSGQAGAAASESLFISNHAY
GAPDH coupling: counter-screen for Giardia aldolase inhibitors: GAPDH coupling enzyme. shares compounds with Giardia FBPA inh-1. GAPDH coupling enzyme counterscreen, biochemical, qHTS. Potency, µM (titrated, usually from 57.5 µM), without a hit: at the top dose activity change, negative = inhibition, actives largely listed as inhibitors. actives 6% (n = 1,500). AID 2795; also: % is scaled to controls: 0 for no effect and ±100 for the full control effect; nearly all actives have a fitted effect of over 55% in size
* = called active by the depositor; u = inconclusive; x = no result given; [ ] = remark or other dose. Unless noted, calls follow the shape of the dose curve; as a rule, active = well fitted curve in the direction sought with a large enough effect; inconclusive = small, poorly fitted or top-dose-only effect, or another doubt; inactive = no such curve, though single readings can be large; an effect the other way counts as inactive or inconclusive. Potency is read from the fitted curve at half-maximal effect.

SMILES	LmPK inhibitor	Giardia FBPA inh-1	RE007 growth inh	SARS PLpro yeast	Tb PYK inh	Giardia growth	Mammal cell tox	Giardia FBPA inh-2	Rabbit aldolase	GAPDH coupling
CC(=O)Nc1ccc2nc3c(=O)n(C)c(=O)n(C)c3nc2c1	4%	18µM*	-18%	0%	-9%	13%	-22%	u	u	40µM*
Cc1ccc(C(=O)NCC(c2cccs2)S(=O)(=O)c2cccs2)cc1 (stereo unspecified)	x	x	x	x	0%	x	x	x	x	x
Nc1c2c(nc3ccc(Br)cc13)N(C1CCCCC1)CC2	-3%	18µM*	x	-2%	x	5µM*	-28%	-4%	-4%	-10%
CC(C)OC(=O)CC1C(=O)NCCN1C(=S)NC(=O)c1ccccc1 (stereo unspecified)	3%	11µM*	6%	-1%	-18%	-13%	11%	7%	5%	8%
COc1ccccc1OCc1nn[nH]n1	-6%	32µM*	1%	2%	-8%	u	18%	-3%	12%	-9%
C=C(C)C(O)/C=C/c1ccc(C(F)(F)F)cc1 (stereo unspecified)	x	1%	x	x	x	x	x	x	x	x
O=C(NC(=S)Nc1cccnc1Cl)c1ccc(Cl)cc1	0%	13µM*	u	-10%	-2%	-21%	-5%	2%	4%	-1%
CCOc1ccc2nc(N3CCCC(C(=O)NCc4ccc(C)cc4)C3)sc2c1 (stereo unspecified)	x	x	x	x	3%	x	x	x	x	x
CC(C)C(=O)NC(=S)Nc1nnn(C)n1	1%	3.2µM*	2%	-6%	-23%	u	0%	-1%	7%	6%
Cc1cc(Br)ccc1OCCOCCN1CCCC1	-5%	16µM*	-2%	11%	11%	2%[10.4 µM]	-3%	-7%	6%	-11%
Cc1ccc(-c2nc3ccccc3[nH]2)cn1	-29%	u	u	-13%	-15%	x	x	x	x	x
Cc1cccc(NC2=C/C(=N/S(=O)(=O)c3cccs3)c3ccccc3C2=O)c1	-15%	0.2µM*	-3%	3%	-30%	16µM*	20µM*	u	-15%	2.5µM*
O=[N+]([O-])c1ccccc1C1Nc2cccc3cccc(c23)N1	4%	u	-11%	-20%	26%	10µM*	-19%	u	-25%	u
CCOC(=O)c1ccc(NC2=CC(=O)C(=O)c3ccccc32)cc1	-6%	x	-13%	-2%	2%	x	x	x	x	x
O=C(COC(=O)/C=C/c1cccs1)Nc1nc(-c2cccc(Br)c2)cs1	0%	7%	6%	0%	1%	x	x	x	x	x
Cc1cccc(-c2nc3c4ccccc4nc(NCc4ccccc4Cl)n3n2)c1	x	x	x	x	10%	x	x	x	x	x
CCn1ncc(NC(=S)Nc2ccc(OC)c(OC)c2)c1C(N)=O	-7%	16µM*	-13%	0%	-7%	-30%	-6%	-15%	-5%	-5%
Cc1c(CNC2CCCCCC2)c(C(=O)O)c(C)n1Cc1c(F)cccc1Cl	x	x	x	x	2%	x	x	x	x	x
CCOC(=O)c1ccc(N2CSC3=C(C#N)C(c4ccc(OC)cc4OC)CC(=O)N3C2)cc1 (stereo unspecified)	1%	u	-15%	11%	u	x	x	x	x	x
Cc1ccc(/C=C2\SC(=S)N(NS(=O)(=O)c3ccc(C)cc3)C2=O)cc1	-3%	25µM*	13%	-2%	-2%	24%	-8%	16%	8%	17%
O=C(O)CCCCCn1c(SCC(=O)c2ccc(O)c(O)c2)nc2ccsc2c1=O	1%	4µM*	12%	-10%	0%	4%[10.4 µM]	3%	-9%	-11%	20%
CCn1cc(C(=O)N2CCN(c3cc(Cl)ccc3C)CC2)c(=O)c2cc(S(=O)(=O)N3CCCCC3)ccc21	x	x	x	x	-3%	x	x	x	x	x
COc1ccccc1CNc1ccc(-c2nc(-c3cccc(C)c3)no2)cc1[N+](=O)[O-]	x	x	x	x	6%	x	x	x	x	x
COc1ccc(-c2cc3nc(C)c(CCC(=O)N4CCN(c5ccc(F)cc5)CC4)c(C)n3n2)c(OC)c1	x	x	x	x	-9%	x	x	x	x	x
O=C(CCNS(=O)(=O)c1ccc2c(c1)CCC(=O)N2)NCc1ccc2c(c1)OCO2	-3%	-1%	1%	6%	1%	x	x	x	x	x
SMILES	LmPK inhibitor	Giardia FBPA inh-1	RE007 growth inh	SARS PLpro yeast	Tb PYK inh	Giardia growth	Mammal cell tox	Giardia FBPA inh-2	Rabbit aldolase	GAPDH coupling
O=C(c1ccc(Br)cc1)N1CCCC1	-1%	-1%	-9%	x	-2%	x	x	x	x	x
CCCCn1cc(S(=O)(=O)c2ccc(CC)cc2)c(=O)c2cc(F)c(N3CCOCC3)cc21	x	x	x	x	-5%	x	x	x	x	x
COC1CCCCC1Nc1ccc(C)c(C)c1 (stereo unspecified)	4%	20µM*	-4%	18%	10%	15%[10.4 µM]	16%	-6%	4%	3%
Cc1ccc(OCCCN2CCOCC2)cc1	-6%	20µM*	2%	-5%	4%	u	-10%	10%	3%	7%
O=C1CS/C(=N/N=C\c2ccn[nH]2)N1	2%	18µM*	-1%	2%	-7%	u	-1%	3%	6%	12%
COCCn1c(=O)c(-c2ccc(OC)cc2)nc2cnc(N3CCNCC3)nc21	x	-1%	x	x	3%	x	x	x	x	x
O=C(CNC(=O)c1ccco1)Nc1ccc(N2CCCCCC2)cc1	x	x	3%	1%	-12%	x	x	x	x	x
CCOC(=O)C1CCN(C(=S)Nc2ccc(S(N)(=O)=O)cc2)CC1	4%	0%	12%	6%	u	x	x	x	x	x
CC1=CCc2c(cc3oc(C)cc(=O)c3c2O)OC1	x	4%	x	x	x	x	x	x	x	x
O=S(=O)(NNc1nccc(C(F)(F)F)n1)c1cccc(Cl)c1Cl	-4%	16µM*	0%	1%	-9%	23%	-2%	u	u	u
COc1cc(C(=O)NC(=S)Nc2ccc([N+](=O)[O-])cc2)cc(OC)c1OC	2%	13µM*	-15%	0%	-4%	-25%	-3%	11%	8%	5%
COc1cc(CNc2ccc(N3CCCC3)cc2)cc(Cl)c1OC	-7%	1.8µM*	-14%	-1%	u	-30%	-27%	18µM*	32µM*	u
